Measurements from PubChem BioAssay (NCATS).
Inconclusive results are not listed. Entries that show only a call come without a potency. The source made the active and inactive calls. Calls follow the shape of the dose curve; as a rule, active = well fitted activation curve with a large enough effect; inconclusive = small, poorly fitted or top-dose-only effect; inactive = no such curve, though single readings can be large or run the other way.

Assay: qHTS for activators of Nrf2/ARE signaling pathway screened against the NCATS CANVASS Library (AID 1347391); also: nearly all actives have a fitted effect of over 60% in size
Settings: ARE-bla HepG2, beta-lactamase reporter, 16 h; series mostly up to 46.1 µM
From the text: Natural products and their derivatives continue to be wellsprings of nascent therapeutic potential. However, many laboratories have limited resources for biological evaluation, leaving their previously isolated or synthesized compounds largely or completely untested. To address this issue, the Canvass library of natural products was assembled (https://tripod.nih.gov/canvass), in collaboration with academic and industry researchers, for quantitative high-throughput screening (qHTS) across a diverse set of cell-based and biochemical assays. The pure (>85% purity by liquid chromatography/mass spectrometry [LC/MS]) Canvass library of 346 natural products were submitted by 45 academic laboratories and companies around the world. We collected pure natural products to circumvent deconvolution and structure elucidation due to time and resource limitations. The library was formatted into 1536-well plates and evaluated in 50 qHTS (in an 11-pnt concentration series) bioassays with broad scope of disease-relevant mechanisms. The resulting data set from 50 different assays was then systematically analyzed to identify overall trends and specific natural products with interesting biological activities. Reported herein are the results of each individual qHTS and their corresponding assay protocol. This assay measures the activation of the Nrf2/ARE signaling pathway in cells using a beta-lactamase reporter gene. The ARE-bla HepG2 assay (Invitrogen) can detect the up-regulation of the antioxidant response element (ARE) signaling pathway and may be useful for the identification of chemicals that induce oxidative stress. National Center for Advancing Translational Sciences (NCATS), Rockville, MD National Institute of Health (NIH), Bethesda, Maryland
Nrf2/ARE-screen assay protocol: 1. In a white-solid bottom 1536-well plate, 5 uL of ARE-bla HepG2 cell suspension was dispensed using a Multidrop Combi (Thermo Fisher Scientific) at a final concentration of 2000 cells / well. 2. The assay plates were incubated for 5 hours at 37C, 5% CO2. 3. 23 nL of compounds (in DMSO; columns 5-48), vehicle control DMSO, and positive control were pin transferred into the assay plates using the Kalypsis pin tool (Wako USA) equipped with a 1536-well pin heads. This yields a final CANVASS compound concentration of 0.4 nM - 95 uM. 4. The assay plates were incubated for 16 hours at 37C, 5% CO2. 5. After compound treatment, 1 uL per well of CCF4 dye detection reagent was added using the BioRAPTR dispenser. 6. The assay plates were incubated for 2 hours at room temperature. 7. Fluorescence readout was obtained using the Envision plate reader (PerkinElmer) using a 405 nm excitation and 460 nm and 530 nm emission filters. 8. To evaluate cell viability, 4 uL of CellTiter-Glo was added to each wells using the BioRAPTR dispenser followed by a 30 min room temperature incubation. 9. Luminescence was measured using the ViewLux plate reader with clear emission filter and 2x binning, 1 sec exposure settings.
Potency is read from the fitted curve at half-maximal effect.

| SMILES | Potency |
| --- | --- |
| CCC[C@H]1CC[C@H]2[C@H](C)CCC[C@H]2N1 | inactive |
| CCCC[C@@H]1CC[C@H]2CCCC(CCC)N12 (stereo not given in full) | inactive |
| CCN1C[C@]2(C)CC[C@H](O)[C@]34C1C(C[C@H]23)[C@@]12CC[C@H](CC14)[C@](O)(COC(=O)c1ccc(OC)c(OC)c1)[C@H]2O (stereo not given in full) | inactive |
| CCN1C[C@]2(C)CC[C@@H](O)[C@]34C1[C@H](C[C@H]23)C12CCC(CC14)[C@](O)(CO)[C@H]2O (stereo not given in full) | inactive |
| CN1C(=O)[C@]23CC4C(C)(C)[C@@]5(C[C@@]41CN2CC[C@@]3(C)O)C(=O)Nc1c5ccc2c1OC=CC(C)(C)O2 (stereo not given in full) | inactive |
| CC1=CC2CC[C@@H]3[C@@H](C)C[C@H](C)[C@@H](C1)N23 (stereo not given in full) | inactive |
| CN(C)Cc1c[nH]c2ccccc12 | inactive |
| CC1=CC(=O)C2=C(C)C[C@H](O)[C@@H]3[C@H](OC(=O)[C@@H]3C)[C@@H]12 | 13.2 µM (active) |
| CNCCc1ccccc1 | inactive |
| CC[C@@H]1CN2CC[C@@]3(O)C(=Nc4cccc(OC)c43)[C@@H]2C[C@@H]1/C(=C\OC)C(=O)OC | inactive |
| CNCCc1c[nH]c2ccccc12 | inactive |
| O=C(c1ccccc1O)c1[nH]c(Cl)c(Cl)c1-n1c(C(=O)c2ccccc2O)cc(Cl)c1Cl | inactive |
| c1ccc2c3c([nH]c2c1)CNCC3 | inactive |
| CC[N@@+]1([O-])C[C@]2(C)CC[C@@H](O)[C@@]34C5C[C@H]6CC[C@@]5(C(C[C@H]23)C41)[C@H](O)[C@@]6(O)CO (stereo not given in full) | inactive |
| CO[C@H](c1ccccc1)[C@H]1NC(=O)C(C)NC(=O)C(C[C@@H](C)CO)N(C)C(=O)[C@@H](C(O)c2cn(C(C)(C)C3CO3)c3ccccc23)NC(=O)C(C(C)C=C(C)C)NC(=O)C(CC(C)C)N(C)C(=O)C(C(C)C)NC1=O (stereo not given in full) | inactive |
| CCCCC[C@@H]1OC(=O)[C@@H](C)N(C)C(=O)[C@H](CCCCC)OC(=O)C(C)N(C)C(=O)[C@H](CCCCC)OC(=O)[C@@H](C)N(C)C(=O)[C@H](CCCCC)OC(=O)C(C)N(C)C1=O (stereo not given in full) | inactive |
| NCCc1ccccc1 | inactive |
| COC(=O)C1=C2Nc3ccccc3[C@@]23CCN2CC(C(C)=O)C1C[C@H]23 (stereo not given in full) | inactive |
| CNCCc1ccc(O)cc1 | inactive |
| CC(=O)N[C@H]1CCN2CCC[C@H]12 | inactive |
| CO[C@@H](/C=C/CC/C=C/C(=O)O)[C@@H](O)[C@H](C)/C=C(\C)[C@@H](O)[C@H](C)C(=O)CCCC1CC(=O)NC(=O)C1 | inactive |
| CCC(=O)CCCCC[C@@H]1NC(=O)[C@H]2CCCCN2C(=O)[C@H]([C@@H](C)CC)NC(=O)[C@H](Cc2cn(OC)c3ccccc23)NC1=O | inactive |
| C=C1[C@@H](C)[C@H]2[C@H](Cc3ccccc3)NC(=O)[C@]23OC(=O)/C=C/[C@H](O)CCC[C@@H](C)C/C=C/[C@H]3[C@@H]1O | inactive |
| CO[C@@H](/C=C/CC/C=C/C(=O)O)[C@@H](O)[C@H](C)[C@@H](O)/C(C)=C/[C@H](C)C(=O)CCCC1CC(=O)NC(=O)C1 | inactive |
| C/C=C1/CN2CC[C@]34C(=Nc5ccccc53)[C@@H]2C[C@@H]1[C@H]4C(=O)OC | inactive |
